# Screens as filed in PubChem.
# Only some compounds are listed: those with a hit (about 8% of all), similar ones and a draw of the others.
# MARV entry inh: qHTS for inhibitors of binding or entry into cells for Marburg Virus; AID 540276, 2011; Marburg virus pseudotyped entry inhibition, cell reporter; 300,000 compounds, 1.8% hits; Potency, µM (titrated, usually from 37.8 µM), for inactives: top-dose activity change, negative = inhibition, actives largely listed as inhibitors; calls by dose curve; tested in HEK293 cells; further: potency means the concentration at half of the fitted maximal effect; on the % scale 0 is the no-effect control and ±100 the full control effect
# FMDV antiviral: High Throughput Screening for Foot and Mouth Disease Virus Antivirals; FMDV antiviral cell-based qHTS; Potency, µM (highest dose often 57.9 µM), inactives show at the highest dose activity change, negative = inhibition, hits mostly inhibitors; 410,000 compounds, 1.2% hits; calls by dose curve; tested in HEK293T cells; further: read-out not given here; potency means the concentration at half of the fitted maximal effect; on the % scale 0 is the no-effect control and ±100 the full control effect; nearly all actives have a fitted effect of over 45% in size
# SARS PLpro yeast: qHTS of Yeast-based Assay for SARS-CoV PLP | S. cerevisiae expressing SARS-CoV PLpro, growth rescue | Potency, µM (titrated, usually from 32.9 µM), inactives show top-dose activity, positive = growth rescue, usual class: activators | 330,000 compounds, 0.19% hits | AID 485353, 2010; calls by dose curve; further: potency means the concentration at half of the fitted maximal effect; 0% is about no effect; nearly all actives have a fitted effect of over 55% in size
# HCMV antiviral: qHTS Assay for inhibitors of the human cytomegalovirus (HCMV) | HFF cells, HCMV-luciferase reporter, 72 h; hits give low values | activity change, negative = inhibition, % at 57.5 µM | 410,000 compounds, 4.5% hits; in the data active means activity change below about -60%; inconclusive means no clear call, values can overlap the other calls; inactive means above about -39%; further: on the % scale 0 is the no-effect control and ±100 the full control effect
#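 After 16 h attachment at 37C, HFF cells received test compound and HCMV-luciferase (1 PFU/cell); reporter luminescence read 72 h later, data normalized against buffer-only and known inhibitor Salinomycin.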
# Lassa entry inh: qHTS for Inhibitors of binding or entry into cells for Lassa Virus; Lassa virus pseudotype entry inhibition, cell reporter; Potency, µM (series often up to 37.9 µM), for the others: at the top dose activity change, negative = inhibition, actives largely listed as inhibitors; 300,000 compounds, 1.2% hits; calls by dose curve; tested in HEK293 cells; further: potency means the concentration at half of the fitted maximal effect; on the % scale 0 is the no-effect control and ±100 the full control effect; nearly all actives have a fitted effect of over 50% in size
# HCV inh: qHTS Assay for Inhibitors of Hepatitis C Virus (HCV); Huh7.5.1 HCVcc-Cre infection, luciferase reporter, 44 h; Potency, µM (top dose mostly 41.8 µM), for inactives: top-dose activity change, negative = inhibition, most hits filed as inhibitors; 340,000 compounds, 3.4% hits; AID 651820, 2012; active means well fitted inhibition curve with a large enough effect; inconclusive means small, poorly fitted or top-dose-only effect, or another doubt; inactive means no such curve, though single readings can be large or run the other way; further: potency means the concentration at half of the fitted maximal effect; on the % scale 0 is the no-effect control and ±100 the full control effect
#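 A cell-based infection assay in which seeded cells (1,000 per well) receive test compound after 4 h, are inoculated with HCVcc-Cre at approximately 0.5 moi, and are incubated 44 h before luminescence detection.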
# * marks the source's active call; other numbers are inactive results; ? = inconclusive; nt = no result shown; [ ] = remark or other dose.
SMILES,MARV entry inh,FMDV antiviral,SARS PLpro yeast,HCMV antiviral,Lassa entry inh,HCV inh
Cc1ccc(C)c(Cn2c(=O)n(CCCCCC(=O)NCc3ccc4c(c3)OCO4)c(=O)c3sccc32)c1,19%[46.1 µM],-24%,nt,-7,?,nt
C[N+]1(C)CCC(OC(=O)C(O)(c2ccccc2)C2CCCC2)C1 (centres undefined),nt,-4%,nt,-90*,nt,-4%
COC(=O)c1cc2ccccn2c2c(C(=O)OC)c(C(=O)OC)cc1-2,?,?,15%,46,-28%,?
COc1ccc(OC)c(-c2cc(Cl)c3c(c2)CC(CNC(=O)[C@@H]2CCCN2C(C)=O)O3)c1 (some centres undefined),nt,-3%,nt,nt,nt,nt
COc1ccc(/C=C/C(=O)c2ccccc2)c(OC)c1,?,11%,-11%,-11,?,-17%
CCN(C)C(=O)c1coc(N2CCN(Cc3cccc(F)c3)C2=O)n1,nt,nt,nt,-11,nt,nt
CN=C1S/C(=C\c2cccc(Cl)c2Cl)C(=O)N1C,nt,26%,nt,-36,nt,-11%
COc1ccc(N2CCN(c3cc(C)c4ccc(C)cc4n3)CC2)cc1,?,?,-8%,-64*,?,-15%
COc1ccccc1NC(=O)CN1CCN(CC(=O)Nc2ccc(OCc3ccccc3)cc2)CC1,?,?,-2%,?,11µM*,6%
CCN1CCC(CNCc2cn(-c3ccc(OC)cc3)nc2-c2ccccc2Cl)C1 (centres undefined),4µM*,35%,-1%,-71*,?,11µM*
Cc1nn(-c2ccccc2)c(N2CCCC2)c1/C=N/NC(=O)C1CC1,?,-26%,3%,-61*,?,?
CC1CCCC(C)N1CCCNC(=O)c1cc2c(s1)-c1ccccc1OC2 (centres undefined),nt,-11%,15%,-33,nt,?
CCn1c(/C=C2\C(=O)Nc3ccccc32)nc2ccccc2c1=O,?,22µM*,3%,-33,?,?
CCCn1c2ccccc2c2cnn(CC(=O)Nc3cccc(C(=O)OCC)c3)c(=O)c21,nt,-17%,nt,-37,0%[46.1 µM],nt
Cn1cc(S(=O)(=O)N2CCCCCC2)cc1C(=O)Nc1ccc(Cl)c(C(F)(F)F)c1,nt,-27%,nt,-17,-5%[46.1 µM],nt
COc1ccc(OC)c(C(C)NC(=O)Cn2c(=O)cc(C)c3c(C)nn(-c4ccc(C)cc4)c32)c1 (centres undefined),nt,-5%,nt,12,0%[46.1 µM],nt
CCn1c2ccccc2nc2cc3c(cc21)c(Cl)c(=O)c1ccccc13,nt,0%,nt,-31,nt,nt
C[C@]12C=CC(=O)C=C1CCC1C2=CC[C@]2(C)[C@@H](C(=O)CN3CCN(c4cc(N5CCCC5)nc(N5CCCC5)n4)CC3)CC[C@@H]12 (some centres undefined),5.6µM*,nt,nt,nt,nt,nt
Cc1cccc(Cn2c(SCc3ccc(C(=O)NC4CCCCC4)cc3)nc3cccnc32)c1,nt,?,nt,-83*,?,nt
COc1ccc(-c2nc3ccccc3n2Cc2ccc(Cl)cc2)cc1,?,-25%,nt,4,?,nt
Cc1ccc(CS(=O)(=O)c2ncc(Cl)c(C(=O)Nc3nc4ccc(C)cc4s3)n2)cc1,?,?,nt,-107*,?,nt
S=c1[nH]nc(Cc2ccccc2)n1Cc1ccco1,0%,-23%,5%,-109*,4%,12%
COc1ccc2c(c1)c1nc3n(c(=O)c1n2CC(=O)Nc1cc(C)[nH]n1)CCS3,nt,nt,0%,-85*,nt,nt
COc1ccc2cc(OCC(=O)NNC(=O)Nc3ccc(C(C)=O)cc3)ccc2c1,?,20%,-6%,51,5%[46.1 µM],-7%[8.37 µM]
Cc1c(/C=N/NC(=O)C(NC(=O)c2ccc3c(c2)OCO3)C(C)C)c2ccccc2n1C (centres undefined),?,0%,-3%,-80*,?,11µM*
CN(CC(=O)NCC1CCCCC1)S(=O)(=O)c1ccc(F)cc1,-6%[46.1 µM],-4%,2%,-63*,0%[46.1 µM],-2%
